Screens as filed in PubChem BioAssay.
TDP1 cell noCPT – qHTS for Inhibitors of human tyrosyl-DNA phosphodiesterase 1 (TDP1): qHTS in cells in absence of CPT; DT40 Tdp1-/- hTDP1 cells, no CPT, ATP luminescence, 48 h; Potency, µM (highest dose often 46.2 µM), for the others: at the highest dose activity change, negative = growth inhibition, most hits filed as inhibitors; hit rate 15% among 420,000; further: potency means the concentration at half of the fitted maximal effect; nearly all actives have a fitted effect of over 55% in size
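DT40 Tdp1-/-;hTDP1 cells, no CPT (DMSO vehicle only), 400 cells/well; compounds pin-transferred; ≥48 hr, 37 °C; CellTiter-Glo 30 min RT dark, luminescence read.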
IL-1B inflam inh – qHTS for Inhibitors of Inflammasome Signaling: IL-1-beta AlphaLISA Primary Screen | THP-1 LPS/ATP IL-1B secretion, AlphaLISA, 16 h; stronger effect = lower value | activity change, % at 57.5 µM | hit rate 4.7% among 360,000; in the data active means activity change below about -50%; inconclusive means mostly about -30% to -49%
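THP-1 cells pretreated 1 hr with compounds (up to 57.5 uM final), then stimulated with LPS (250 ng/mL final) plus ATP (1.25 mM final); secreted IL-1B measured by AlphaLISA after 16 hr, decreased signal indicating inhibition.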
HT1080 IDH1KD tx – qHTS for induction of synthetic lethality in tumor cells producing 2HG: qHTS for the HT-1080-IDH1KD cell line. HT-1080 IDH1 knockdown viability, ATP luminescence, 48 h. Potency, µM (titrated, usually from 46.1 µM), inactives show top-dose activity, negative = toxicity, actives largely listed as cytotoxic. hit rate 2% among 360,000;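 further: potency means the concentration at half of the fitted maximal effect; 0% = DMSO wells and -100% = cell-free medium wells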
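CellTiter-Glo luminescence after 48 h compound exposure at 37 degrees C of IDH1-knockdown HT-1080 cells in 5% FBS RPMI. %Activity scaled between DMSO wells and cell-free media wells, with curves fitted and assigned curve classes.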
HT1080NT lethal – qHTS for induction of synthetic lethality in tumor cells producing 2HG: qHTS for the HT-1080-NT fibrosarcoma cell line. AID 686970, 2013. Potency, µM (titrated, usually from 46.1 µM), inactives show top-dose activity, negative = less viability, usual class: cytotoxic. hit rate 1.6% among 360,000. HT-1080-NT fibrosarcoma viability, CellTiter-Glo ATP luminescence, 48 h;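 further: NT is the 2HG producing partner of a matched IDH1 knockdown line; potency means the concentration at half of the fitted maximal effect; 0% = DMSO-treated cells and -100% = media-only wells without cells; nearly all actives have a fitted effect of over 55% in size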
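Read-out is CellTiter-Glo luminescence after 10 minutes at room temperature, following 48 hours' compound treatment of HT-1080-NT cells (750 cells/well, RPMI, 5% FBS, 37 degrees C).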
ELG1 repair inh – qHTS screen for small molecules that inhibit ELG1-dependent DNA repair in human embryonic kidney (HEK293T) cells expressing luciferase-tagged ELG1; Potency, µM (doses to about 46.1 µM), without a hit: at the highest dose activity change, negative = inhibition, actives largely listed as inhibitors; hit rate 2.3% among 330,000; HEK293T ELG1-luciferase reporter, luminescence, 16 h; DNA damage induced by 5-fluorouridine; further: potency means the concentration at half of the fitted maximal effect; nearly all actives have a fitted effect of over 55% in size
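Reporter activity after DNA damage by 5-fluorouridine is monitored. Compound-treated cells incubate 16 hr at 37 °C, then ONE-Glo is added for 30 min before luminescence reading.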
TDP1 cell CPT – qHTS for Inhibitors of human tyrosyl-DNA phosphodiesterase 1 (TDP1): qHTS in cells in presence of CPT; chicken DT40 Tdp1-/-;hTDP1 cells + 20 nM CPT, ATP luminescence, 48 h; Potency, µM (titrated, usually from 46.2 µM), for the others: top-dose activity change, negative = growth inhibition, actives largely listed as inhibitors; hit rate 12% among 420,000; AID 686979, 2013; further: potency means the concentration at half of the fitted maximal effect; nearly all actives have a fitted effect of over 55% in size
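Chicken DT40 Tdp1-/- cells stably complemented with human TDP1 were seeded at 400 cells/well in medium containing 20 nM camptothecin, exposed to pin-transferred compounds, and grown at 37 °C for at least 48 hr. Viability was read as ATP luminescence.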
* hit, by the source's call; i = inactive; ? = inconclusive; / = not tested or not shown. This is a sample that favours compounds with a hit; in the whole collection about 19% have one here. Unless noted, the call rests on the fitted dose curve; in most records, active means well fitted curve in the direction sought with a large enough effect; inconclusive means small, poorly fitted or top-dose-only effect, or another doubt; inactive means no such curve, though single readings can be large; an effect the other way counts as inactive or inconclusive. Unless noted, on the % scale 0 is the no-effect control and ±100 the full control effect.

SMILES | TDP1 cell noCPT | IL-1B inflam inh | HT1080 IDH1KD tx | HT1080NT lethal | ELG1 repair inh | TDP1 cell CPT
CCN1CCCC1CN(Cc1cc2cc(OC)ccc2[nH]c1=O)C(=O)NCc1ccccc1 (centres undefined) | -9.5% | -6.0 | 0.7% | -1.3% | -3.7% | ?
Cc1cccc(-n2c3nc(=O)n(C)c(=O)c-3cc3c(C)nn(-c4ccccc4)c32)c1C | 0.5% | / | / | / | / | 7.1%
COC(=O)c1cc([N+](=O)[O-])c(C)c(C)n1 | -5.9% | -16.3 | 2.3% | 5.9% | / | -4.5%
C=CCOC(=O)C1=C[C@@H](c2csc3ccccc23)C[C@@H](OCc2ccc(CO)cc2)O1 | ? | 3.0 | -27.6% | -2.0% | ? | ?
CCOc1ccc(NC(=O)CCc2c(C)nc3nc(C)nn3c2C)cc1 | -18.4% | / | / | / | / | -0.6%
COc1ccc(CCNC(=O)C(=O)NCC2OCCN2S(=O)(=O)c2ccc(Cl)cc2)cc1OC (centres undefined) | 18.4µM* | 5.5 | -10.7% | -1.0% | ? | ?
COc1cc(O)c(C(CCN2CCCCC2)c2ccc(N(C)C)cc2)c(OC)c1 (centres undefined) | 6.51µM* | ? | -2.3% | -3.4% | 4.0% | 16.4µM*
CCOc1ccc(OCC)c(NC(=O)C(NS(=O)(=O)c2cccs2)c2ccccc2)c1 (centres undefined) | ? | / | / | / | / | -21.5%
O=C(c1ccc(F)cc1)N1c2ncnn2C2(CCCCC2)[C@@H]2CCCC[C@@H]21 | 20.6µM* | / | / | / | / | ?
O=C(Nc1cccc(F)c1)N1CCCC2(CCN(S(=O)(=O)c3ccccc3)CC2)C1 | ? | / | / | / | / | 5.8%
C=CCOC(=O)C1=C[C@H](c2csc3ccccc23)C[C@H](OCc2ccc(CO)cc2)O1 | 20.6µM* | -0.1 | -3.0% | -9.9% | / | ?
CC(C)C1=NN(C(=O)c2cccnc2)C(O)(C(F)(F)F)C1 (centres undefined) | ? | 23.1 | -1.7% | 5.5% | -4.7% | ?
CCOc1ccc(-n2nc(CO)c(C(=O)NCc3cccs3)n2)cc1 | 16.4µM* | / | / | / | / | ?
CCc1nc2c(OCCOc3ccc(F)cc3)cccn2c1N(C)C(=O)c1ccco1 | 16.4µM* | ? | -17.5% | -17.2% | / | 20.6µM*
COc1ccc(S(=O)(=O)N(Cc2ccccc2)c2ccccc2C(=O)N2CCOCC2)cc1 | ? | 71.6 | ? | 23.1µM* | ? | ?
Cn1c(NCCO)nc2c(c1=O)C1(CCCCC1)Cc1ccccc1-2 | -8.6% | -7.7 | -13.2% | -0.1% | 5.3% | ?
COc1cc2oc(=O)c(CC(=O)NCCc3ccccc3)c(C)c2cc1Cl | -15.4% | / | / | / | / | -1.8%
COc1ccc(-c2[nH]nc3nc(N4CCN(C(=O)c5ccoc5)CC4)cc(C(F)(F)F)c23)cc1 | 8.2µM* | -26.6 | ? | ? | / | 8.2µM*
Cc1ccc(-c2cc3ccccc3nc2N2CCOCC2)cc1 | ? | 66.7 | -3.1% | -2.3% | -28.6% | -27.5%
CCOC(=O)C1C(c2ccc(O)c(OC)c2)NC(=S)NC1(O)C(F)(F)F (centres undefined) | 1.2% | 4.7 | 5.0% | 8.8% | 10.8% | -4.9%
COc1cc2c(cc1NC(=O)c1cncc(Br)c1)oc1ccccc12 | -23.7% | 10.1 | ? | ? | 6.3% | -12.0%
CC(C)(C)OC(=O)C[C@H]1C/C=C\C[C@@H](CC(=O)NCCO)C(=O)NC[C@H](c2ccccc2)OC1=O | -14.7% | 31.7 | 4.7% | 6.7% | 3.3% | 4.3%
Clc1cccc(N2CCN(c3ncnc4c3nc3n4CCCC3)CC2)c1 | 20.6µM* | / | / | / | / | 16.4µM*
Cc1noc(C)c1S(=O)(=O)N(CC(=O)Nc1ccc(F)cc1F)c1ccc(C(C)C)cc1 | 20.6µM* | / | / | / | / | ?
CCOc1cc(C2NN=C(c3ccc(C)cc3)S2)ccc1O (centres undefined) | 5.17µM* | -4.9 | 10.5% | -4.3% | ? | 6.51µM*
SMILES | TDP1 cell noCPT | IL-1B inflam inh | HT1080 IDH1KD tx | HT1080NT lethal | ELG1 repair inh | TDP1 cell CPT
COc1ccccc1C(=O)NNC(=O)C(=O)NC1CCCCC1 | ? | 13.1 | -14.0% | -16.6% | ? | 20.6µM*
COc1ccc(N=C2SC(CC(=O)Nc3ccccc3)C(=O)N2CCc2ccccn2)cc1 (centres undefined) | ? | -12.6 | 10.1% | 1.5% | ? | ?
O=c1[nH]c(NCCCO)nc2c1C1(CCCC1)Cc1ccccc1-2 | ? | ? | ? | -27.6% | 2.3% | ?
COc1ccc(/C=N/Nc2cc(C)nc3ccccc23)cc1 | ? | -106.9* | ? | 18.4µM* | -5.8% | ?
O=C(c1ccc(S(=O)(=O)Cc2ccccc2F)c([N+](=O)[O-])c1)N1CCCC1 | ? | -103.0* | ? | ? | 20.3% | 18.4µM*
COC(=O)c1ccccc1NC(=O)Nc1ccc2c(c1)OCO2 | 5.8% | -21.8 | -3.9% | 11.0% | ? | 0.2%
O=C(NC(c1ccccc1)c1ccsc1)C1CCN(Cc2ccc(Oc3ccccc3)cc2)CC1 (centres undefined) | 18.4µM* | ? | 14.6µM* | 18.4µM* | / | ?
COc1ccc(NC(=O)CN(C)C(=O)c2cc(-c3ccc(OC)cc3)nc3ccccc23)cc1 | ? | ? | -11.3% | -21.3% | ? | ?
NC(=O)CSc1nc2ccc(NC(=O)COc3ccccc3)cc2s1 | 23.1µM* | / | / | / | / | ?
CC(C)(C)OC(=O)C[C@H]1C/C=C\C[C@H](CC(=O)N(CCO)Cc2ccccc2)C(=O)NC[C@H](c2ccccc2)OC1=O | ? | -20.8 | 1.5% | 27.3% | 0.5% | 16.4µM*
O=c1c2c(nc3nc(SCc4ccccc4)[nH]n13)CCC2 | -17.0% | 18.9 | 0.5% | -7.4% | 8.5% | -21.7%
O=C(/C=C/c1ccco1)Nc1cc(Cl)ccc1C(=O)O | ? | 0.0 | -17.1% | -9.9% | 21.3% | ?
COC(=O)c1cc(OC)c(OC)cc1NC(=S)N1CCN(c2ccccn2)CC1 | ? | 39.8 | -13.6% | -17.7% | ? | -20.3%
Cn1cccc1C(=O)N1CCC2(CC1)CN(c1ccccn1)C2 | ? | / | / | / | / | -19.8%
